This is a sample that favours compounds with a hit; in the whole collection about 6.1% have one here.
TGFb SMAD3 inh – TGF-b pathway inhibition; 410,000 compounds, 1.2% hits; Potency, µM (doses to about 46.1 µM), for the others: top-dose activity, negative = inhibition, actives largely listed as inhibitors; HepG2 CAGA-GFP TGF-b/SMAD3 reporter, GFP fluorescence, 18 h; TGF-beta stimulated, 500 pg/mL final; further: on the % scale 0 is the no-effect control and ±100 the full control effect; nearly all actives have a fitted effect of over 65% in size
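First, reporter cells (HEPG2 CAGA-GFP) rested 2 h at 37 degrees C. Next, compounds were pinned in and TGF-beta added to 500 pg/mL final. After 18 h, GFP was imaged per cell and summed per well.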
HepG2 tox – kills HepG2 cells in TGF-b inhibitor counter-screen | Potency, µM (titrated, usually from 46.1 µM), inactives show at the top dose activity change, negative = cytotoxicity, hits mostly cytotoxic | 410,000 compounds, 0.76% hits | HepG2 CAGA-GFP viability, ATP luminescence, 18 h | AID 588856
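CellTiter-Glo luminescence gave cytotoxicity after 18 hours at 37 degrees C. The cells were HepG2 CAGA-GFP in 1% FBS DMEM, stimulated with 500 pg/mL TGF-beta after compound addition. %Activity was normalised to no-cell wells (complete cell-killing) and DMSO (no toxicity), and curves were fitted and classified.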
ATXN2 expr inh – reduces ATXN2 reporter expression in HEK-293 cells | HEK-293 ATXN2-luciferase reporter, luminescence, 24 h | Potency, µM (highest dose often 57 µM), inactives show at the top dose activity change, negative = inhibition, usual class: inhibitors | 360,000 compounds, 0.72% hits; further: on the % scale 0 is the no-effect control and ±100 the full control effect; nearly all actives have a fitted effect of over 55% in size
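ATXN2-luciferase reporter cells (luciferase flanked by upstream and downstream ATXN2 gene portions) were treated 24 h at 37 °C with compounds at up to 57 uM. SteadyGlo luminescence gave expression; GF-AFC fluorescence gave viability.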
ATXN viability – reduces viability in counter-screen for ATXN expression inhibitors. Potency, µM (titrated, usually from 56.7 µM), hits mostly cytotoxic. S2 cells (HEK-293 line with an ATXN2-luciferase reporter) viability, CellTiter-Fluor protease fluorescence, 24 h. 400,000 compounds, 0.49% hits. AID 651635; further: nearly all actives have a fitted effect of over 40% in size
RORgamma inh – inhibitors of mouse ROR gamma transcriptional activity; P51450; Drosophila S2 Gal4-RORgamma UAS-luciferase reporter, 20 h; Potency, µM (titrated, usually from 53.6 µM), inactives show at the top dose activity change, negative = inhibition, hits mostly inhibitors; 310,000 compounds, 5.4% hits; AID 2551; further: on the % scale 0 is the no-effect control and ±100 the full control effect; nearly all actives have a fitted effect of over 60% in size
Target sequence (P51450 whole entry, looked up, the tested form may be a part): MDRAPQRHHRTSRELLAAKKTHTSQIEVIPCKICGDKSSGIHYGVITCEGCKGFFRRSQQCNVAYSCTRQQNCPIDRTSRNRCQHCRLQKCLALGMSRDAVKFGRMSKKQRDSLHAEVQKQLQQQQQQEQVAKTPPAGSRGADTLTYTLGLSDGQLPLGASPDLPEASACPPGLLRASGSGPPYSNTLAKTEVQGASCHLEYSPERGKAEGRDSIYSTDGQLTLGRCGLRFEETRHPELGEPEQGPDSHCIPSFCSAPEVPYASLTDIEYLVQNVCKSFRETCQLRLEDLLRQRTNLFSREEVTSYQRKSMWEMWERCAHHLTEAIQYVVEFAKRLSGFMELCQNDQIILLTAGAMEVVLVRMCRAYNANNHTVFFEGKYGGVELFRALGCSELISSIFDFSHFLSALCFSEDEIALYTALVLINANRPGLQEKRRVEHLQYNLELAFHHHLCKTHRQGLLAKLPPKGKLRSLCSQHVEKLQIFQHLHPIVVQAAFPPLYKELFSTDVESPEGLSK
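Drosophila S2 cells stably expressing Gal4-DBD/mouse RORγ fusion under metallothionein promoter plus UAS-luciferase; compound 1 h, then 700 uM CuSO4 induction for 20 h at ambient temperature; inhibition read as reduced luminescence.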
VP16 counter – Gal4-VP16 reporter inhibition counter-screen. 310,000 compounds, 3.5% hits. AID 2546. Drosophila S2 Gal4-VP16 UAS-luciferase, luminescence, 20 h. Potency, µM (titrated, usually from 53.6 µM), inactives show at the top dose activity, negative = inhibition, most hits filed as inhibitors;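 further: Gal4-VP16 expression switched on by copper sulfate through the metallothionein promoter; on the % scale 0 is the no-effect control and ±100 the full control effect; nearly all actives have a fitted effect of over 50% in size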
Starred values were filed as active, the others as inactive; i = inactive; ? = inconclusive; . = not tested or not shown; [ ] = another dose, or the depositor's remark. The call rests on the fitted dose curve; in most records, active means well fitted curve in the direction sought with a large enough effect; inconclusive means small, poorly fitted or top-dose-only effect, or another doubt; inactive means no such curve, though single readings can be large; an effect the other way counts as inactive or inconclusive. Potency means the concentration at half of the fitted maximal effect.

SMILES	TGFb SMAD3 inh	HepG2 tox	ATXN2 expr inh	ATXN viability	RORgamma inh	VP16 counter
O=C(Nc1nccs1)c1cn(-c2ccccc2)nc1-c1ccccc1	?	-16%	-5%	i	7.1µM*	?
Cc1ccccc1-c1nc2c3ccccc3nc(=S)n2[nH]1	?	-37%	0%	i	0.28µM*	1µM*
Oc1ccc(O)c(Cc2nc3ccccc3s2)c1	?	-11%	5%	i	7.1µM*	25µM*
N#C/C(=N\Nc1ccc(F)cc1)C(=O)C1CC1	-20%	-6%	?	i	40%	-14%
CC[C@]12c3[nH]c4cc(CCC(=O)N(C)C)ccc4c3CCN1C(=O)[C@@H](CC(=O)NC/C=C(\C)CCC=C(C)C)C[C@@H]2C(=O)N1CCN(C(=O)C2CC2)CC1	?	-17%	-22%	?	.	.
Cc1cccc(NC(=S)NC2CC3C=CC2C3)c1 (configuration not stated)	-10%	-39%	32%	i	5µM*	11µM*
C=CCn1c(Cc2c[nH]c3ccccc23)n[nH]c1=S	?	-8%	16%	i	0%[10 µM]	-27%
CCOC(=O)c1c(-c2ccc(-c3ccccc3)cc2)csc1NC(=O)CNCCN(C)C	?	i	?	?	0.63µM*	1.6µM*
Cc1cccc(NC(=O)Cn2nnc(C(=O)NCc3cccs3)c2N)c1C	1%	18µM*	-7%	i	-32%	1%
CCc1cc(=S)n2c([nH]c3ccccc32)c1C#N	7.9µM*	-41%	?	.	?	3%
O=C(O)c1cc(-c2cc(C(=O)O)c3ccccc3n2)nc2ccccc12	.	.	.	.	2%	1%
O=C(Cn1cc(C(F)(F)F)ccc1=O)N/N=C/c1ccc(F)cc1	1%	-41%	-11%	i	12%	-9%
CC(NC(=O)c1ccccc1Cl)NC(=O)c1ccccc1Cl	5%	-3%	-11%	i	-1%	-2%
CCOc1cc(NC(=S)NCc2ccco2)c(OCC)cc1NC(=O)C1CC1	-10%	-35%	-1%	i	11µM*	?
CCCCNC(=S)NNC(=O)c1cc(C2CC2)nc2ccccc12	?	-6%	7%	i	6.3µM*	?
CCOc1ccc(NC(=S)NC(=O)/C=C/c2ccc(OC)c(OC)c2)c([N+](=O)[O-])c1	2%	0%	?	?	1.1µM*	2.5µM*
O=C(NCc1cccc(F)c1)C1CCN(c2nn3cc(-c4ccc(F)cc4)nc3s2)CC1	0%	-1%	.	.	.	.
COc1ccc(-c2ccc(/C=C3/C(=N)N4C(C)=CSC4=NC3=O)o2)c([N+](=O)[O-])c1	?	-40%	-34%	?	11µM*	?
O=C(Nc1nnc(C2=COCCO2)o1)c1ccc([N+](=O)[O-])cc1	-4%	-1%	-16%	i	1.1µM*	0.89µM*
Cc1c(C(=O)N/N=C/C(C)C)[nH]c2c([N+](=O)[O-])cccc12	-29%	-26%	-25%	i	2.2µM*	-22%
Cc1ccc(CN(C(=O)COc2ccc(Cl)c(C)c2)c2ccccn2)o1	-24%	-28%	24%	i	.	.
COc1ccc(C(=O)Nn2c(SCC(=O)c3ccccc3)nc3ccccc3c2=O)cc1	12%	-16%	?	i	11µM*	?
O=C(CCc1ccc(O)cc1)c1c(O)cc(O)cc1O[C@@H]1O[C@H](CO)[C@H](O)[C@H](O)[C@H]1O	.	.	-3%	.	.	.
Cc1ccc(C=NNC(=O)C(=O)Nc2ccc(Cl)c([N+](=O)[O-])c2)cc1	8%	1%	12%	i	.	.
COc1ccccc1-c1cc(NCc2cnc(C)cn2)ncn1	.	.	.	.	0%	-7%
SMILES	TGFb SMAD3 inh	HepG2 tox	ATXN2 expr inh	ATXN viability	RORgamma inh	VP16 counter
c1ccc(CN2CCN(c3ncnc4c3[nH]c3ccccc34)CC2)cc1	?	-29%	?	?	?	16µM*
O=C(NC(NC(=S)Nc1ccccc1)C(Cl)(Cl)Cl)c1cccc(Cl)c1 (configuration not stated)	4.5µM*	13µM*	?	i	11µM*	?
COc1cccc(C(=O)Oc2c(Sc3ccc(C)cc3)c(C)nn2C(C)(C)C)c1OC	13µM*	13µM*	?	.	.	.
O=C(NC(=S)Nc1ccc(Br)cn1)c1cccs1	-19%	3%	.	?	2.2µM*	8.9µM*
Cn1c(=O)c(=O)n(C)c2cc(S(=O)(=O)Nc3ccc(Cl)c(C(F)(F)F)c3)ccc21	-9%	-18%	.	.	.	.
O=C(N/N=C/c1c(Cl)cccc1Cl)c1cccc(F)c1	18%	-19%	35%	i	?	?
O=C(NC(C(=O)O)c1ccccc1)c1ccc(S(=O)(=O)N2CCOCC2)cc1 (configuration not stated)	0%	-6%	-7%	i	10%	0%
C/C(=N\Nc1ccccn1)c1ccc(N2CCOCC2)cc1	-18%	-30%	44%	i	7.1µM*	?
C=CCOc1ccc(/C=N\NC(N)=S)cc1	-17%	-55%	.	.	32%	24%
COc1cc(C(=O)Nc2ccc(-c3nc4ccccc4o3)c(O)c2)cc(OC)c1OC	0%	-39%	5%	i	.	.
CC(C)N(C(=S)NCc1ccccc1)c1ccccc1	-19%	2%	-20%	i	7.9µM*	?
C#CC(=O)N(c1ccc(OC)cc1OC)C(C(=O)NC1CCCC1)c1cccs1 (configuration not stated)	?	-52%	1.8µM*	.	6.3µM*	7.9µM*
Cc1cccc(NC(=O)c2nc[nH]c2C(=O)Nc2ccccc2[N+](=O)[O-])c1	-3%	-7%	.	?	4.5µM*	5.6µM*
OC(C[n+]1ccccc1Cl)c1ccccc1 (configuration not stated)	8%	0%	.	.	.	.
COc1ccc(O[C@H]2C=C[C@@H](c3ccccc3)O[C@H]2CO/N=C(/C)CCC(=O)OC[C@@H]2O[C@H](C#Cc3ccccc3)C=C[C@@H]2Oc2ccc(C)cc2)cc1	.	.	.	.	16%[10 µM]	2%[10 µM]
CCCCC#CC1C=CC(Oc2ccc(C(=O)OC)cc2)C(COC(=O)OCC)O1 (configuration not stated)	.	.	.	.	17%[10 µM]	-6%[10 µM]
CCCCCCC(=O)NNC(=O)c1c(O)c2ccccc2n(CC)c1=O	-18%	-24%	2%	i	11µM*	?
CCC(=O)O[C@]1(C(=O)CO)CC[C@H]2[C@@H]3CCC4=CC(=O)CC[C@]4(C)[C@@H]3CC[C@@]21C	.	.	4%	.	.	.
